MLL CXXC-DNA inh: MLL CXXC-DNA interaction inhibition | actives 0.037% (n = 290,000) | MLL-CXXC / FITC-HOXA9 DNA fluorescence polarization | Q03164 | Potency, µM (series often up to 115 µM), for the others: top-dose activity change, negative = inhibition, actives largely listed as inhibitors; active means well fitted inhibition curve with a large enough effect in the polarisation, with a control signal flat, not every such curve was filed as active; inconclusive means small, poorly fitted or top-dose-only effect, or effect the other way, or a change in a side signal; inactive means no such curve, though single readings can be large or run the other way; the % refers to the polarisation; further: potency means the concentration at half of the fitted maximal effect
Target sequence (Q03164 whole entry, looked up): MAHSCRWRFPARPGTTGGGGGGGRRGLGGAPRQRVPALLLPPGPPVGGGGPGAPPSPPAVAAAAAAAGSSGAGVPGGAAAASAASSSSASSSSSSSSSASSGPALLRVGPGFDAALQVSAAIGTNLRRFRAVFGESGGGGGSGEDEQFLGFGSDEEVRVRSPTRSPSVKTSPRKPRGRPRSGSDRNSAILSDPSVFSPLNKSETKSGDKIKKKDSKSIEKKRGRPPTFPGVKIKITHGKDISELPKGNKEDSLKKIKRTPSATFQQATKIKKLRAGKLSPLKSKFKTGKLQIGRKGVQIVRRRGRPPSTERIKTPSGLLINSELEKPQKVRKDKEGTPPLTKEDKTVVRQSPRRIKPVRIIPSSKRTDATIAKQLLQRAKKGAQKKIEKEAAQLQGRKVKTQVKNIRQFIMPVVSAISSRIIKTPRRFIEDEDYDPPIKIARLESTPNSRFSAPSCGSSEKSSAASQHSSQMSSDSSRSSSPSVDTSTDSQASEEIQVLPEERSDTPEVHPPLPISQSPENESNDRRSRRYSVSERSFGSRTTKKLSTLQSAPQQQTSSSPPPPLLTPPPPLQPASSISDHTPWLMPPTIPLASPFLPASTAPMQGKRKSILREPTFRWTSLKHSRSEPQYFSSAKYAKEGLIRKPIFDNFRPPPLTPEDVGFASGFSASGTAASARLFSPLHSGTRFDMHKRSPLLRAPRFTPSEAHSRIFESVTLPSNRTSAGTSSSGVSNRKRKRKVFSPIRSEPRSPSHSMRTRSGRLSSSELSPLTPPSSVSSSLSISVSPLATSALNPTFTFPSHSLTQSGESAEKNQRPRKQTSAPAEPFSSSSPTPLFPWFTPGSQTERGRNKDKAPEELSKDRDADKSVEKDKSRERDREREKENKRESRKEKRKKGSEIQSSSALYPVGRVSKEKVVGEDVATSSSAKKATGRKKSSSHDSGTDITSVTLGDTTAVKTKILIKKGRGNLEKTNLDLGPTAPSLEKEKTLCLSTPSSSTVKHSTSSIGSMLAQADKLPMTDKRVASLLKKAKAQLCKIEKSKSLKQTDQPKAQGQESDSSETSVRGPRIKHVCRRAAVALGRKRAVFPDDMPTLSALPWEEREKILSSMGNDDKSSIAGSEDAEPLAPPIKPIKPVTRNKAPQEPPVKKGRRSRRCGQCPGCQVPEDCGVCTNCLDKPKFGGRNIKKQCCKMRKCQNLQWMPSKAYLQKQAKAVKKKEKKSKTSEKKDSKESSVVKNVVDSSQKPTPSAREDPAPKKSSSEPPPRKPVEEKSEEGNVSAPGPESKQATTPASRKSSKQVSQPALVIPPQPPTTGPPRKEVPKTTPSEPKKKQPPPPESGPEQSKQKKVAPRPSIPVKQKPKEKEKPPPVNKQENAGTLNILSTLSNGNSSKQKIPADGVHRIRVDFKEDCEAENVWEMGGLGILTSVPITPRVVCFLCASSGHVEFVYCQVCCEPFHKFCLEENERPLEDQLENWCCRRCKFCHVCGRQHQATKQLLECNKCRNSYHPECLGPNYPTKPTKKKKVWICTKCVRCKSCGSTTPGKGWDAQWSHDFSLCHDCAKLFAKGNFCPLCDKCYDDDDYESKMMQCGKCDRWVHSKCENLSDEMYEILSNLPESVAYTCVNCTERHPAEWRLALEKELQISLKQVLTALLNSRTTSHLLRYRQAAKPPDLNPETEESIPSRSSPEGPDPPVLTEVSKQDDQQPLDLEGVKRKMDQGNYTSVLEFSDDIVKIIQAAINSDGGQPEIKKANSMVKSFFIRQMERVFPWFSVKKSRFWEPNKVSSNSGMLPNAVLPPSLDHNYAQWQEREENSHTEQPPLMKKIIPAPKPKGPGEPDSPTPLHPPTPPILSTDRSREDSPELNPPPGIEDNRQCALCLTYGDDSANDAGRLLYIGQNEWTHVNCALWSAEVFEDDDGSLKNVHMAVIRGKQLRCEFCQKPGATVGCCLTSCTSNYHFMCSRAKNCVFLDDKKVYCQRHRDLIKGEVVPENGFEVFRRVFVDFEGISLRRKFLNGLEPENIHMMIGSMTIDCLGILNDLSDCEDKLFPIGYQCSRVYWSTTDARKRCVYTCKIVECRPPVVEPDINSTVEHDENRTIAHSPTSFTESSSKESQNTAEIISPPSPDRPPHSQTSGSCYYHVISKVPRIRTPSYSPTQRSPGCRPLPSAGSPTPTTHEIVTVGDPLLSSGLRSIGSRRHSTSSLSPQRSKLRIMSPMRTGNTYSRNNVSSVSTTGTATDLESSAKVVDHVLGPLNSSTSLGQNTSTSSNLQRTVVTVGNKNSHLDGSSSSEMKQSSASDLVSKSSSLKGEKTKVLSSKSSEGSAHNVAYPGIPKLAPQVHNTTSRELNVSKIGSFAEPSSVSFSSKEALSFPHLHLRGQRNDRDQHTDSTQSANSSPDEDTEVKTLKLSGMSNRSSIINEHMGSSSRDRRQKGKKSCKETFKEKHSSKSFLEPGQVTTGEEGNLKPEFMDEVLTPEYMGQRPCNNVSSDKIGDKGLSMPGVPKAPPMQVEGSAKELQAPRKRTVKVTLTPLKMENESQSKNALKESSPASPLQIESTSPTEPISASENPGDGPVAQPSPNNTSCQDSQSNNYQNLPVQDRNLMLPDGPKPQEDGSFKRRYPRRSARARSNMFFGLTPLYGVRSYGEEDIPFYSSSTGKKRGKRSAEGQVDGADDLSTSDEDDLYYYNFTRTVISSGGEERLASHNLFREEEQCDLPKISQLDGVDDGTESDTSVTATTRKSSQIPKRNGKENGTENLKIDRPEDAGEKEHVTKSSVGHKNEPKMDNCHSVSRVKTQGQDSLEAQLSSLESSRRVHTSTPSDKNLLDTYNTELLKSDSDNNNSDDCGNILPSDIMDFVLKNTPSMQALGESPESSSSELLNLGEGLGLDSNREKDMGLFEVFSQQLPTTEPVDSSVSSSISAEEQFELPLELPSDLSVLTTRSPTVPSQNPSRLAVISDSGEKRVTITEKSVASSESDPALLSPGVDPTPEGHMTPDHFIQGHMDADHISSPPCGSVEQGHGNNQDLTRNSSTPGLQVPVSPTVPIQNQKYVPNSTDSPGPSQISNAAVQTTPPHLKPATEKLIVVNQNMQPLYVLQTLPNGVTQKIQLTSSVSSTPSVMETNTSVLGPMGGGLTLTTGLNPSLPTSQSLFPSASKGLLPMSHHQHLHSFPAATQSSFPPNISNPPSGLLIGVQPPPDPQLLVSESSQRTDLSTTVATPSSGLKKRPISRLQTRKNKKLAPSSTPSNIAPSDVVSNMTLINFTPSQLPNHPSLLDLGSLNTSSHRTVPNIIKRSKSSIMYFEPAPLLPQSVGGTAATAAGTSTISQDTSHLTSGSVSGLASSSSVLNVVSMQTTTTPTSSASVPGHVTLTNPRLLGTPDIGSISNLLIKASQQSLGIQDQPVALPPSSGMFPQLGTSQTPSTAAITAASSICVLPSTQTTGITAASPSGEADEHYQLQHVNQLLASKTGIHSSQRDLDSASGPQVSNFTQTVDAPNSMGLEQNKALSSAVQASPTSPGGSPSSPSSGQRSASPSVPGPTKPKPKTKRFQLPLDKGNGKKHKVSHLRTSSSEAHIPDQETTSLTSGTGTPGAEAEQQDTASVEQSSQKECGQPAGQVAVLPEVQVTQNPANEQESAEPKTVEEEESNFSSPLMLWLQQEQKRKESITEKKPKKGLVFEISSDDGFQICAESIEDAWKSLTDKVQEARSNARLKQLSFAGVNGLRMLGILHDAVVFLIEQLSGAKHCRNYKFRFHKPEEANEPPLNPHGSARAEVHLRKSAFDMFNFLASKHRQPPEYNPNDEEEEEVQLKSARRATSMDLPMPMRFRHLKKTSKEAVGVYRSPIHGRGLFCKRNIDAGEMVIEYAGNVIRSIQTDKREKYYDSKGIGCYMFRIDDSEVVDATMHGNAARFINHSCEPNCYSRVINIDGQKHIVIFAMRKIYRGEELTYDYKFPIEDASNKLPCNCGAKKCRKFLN
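Fluorescence polarization: 7 uM MLL-CXXC (stock) preincubated 5 min with compounds, then 50 nM fluorescein-HOX-A9 DNA (stock) added; 30 min ambient. Buffer 50 mM Tris-HCl pH 7.5, 50 mM NaCl, 1 mM DTT, 0.05% BSA.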
Menin MLL FP FL: inhibitors of human menin-MLL interaction, wild-type MLL peptide; Fluorescence polarization, fluorescein-MLL peptide displacement from menin; FP activity change, % at 61.4 µM; 290,000 tested, under 10 active; active means well fitted curve in the direction sought with a large enough effect in the polarisation, not every such curve was filed as active; inconclusive means small, poorly fitted or top-dose-only effect, or effect the other way, or a change in a side signal; inactive means no such curve, though single readings can be large or run the other way; the % refers to the polarisation; further: % of control where 0% means no effect
ClpP mod: qHTS Assay for Activators of ClpP | purified B. subtilis ClpP, FRET peptide cleavage, 20 min | Potency, µM (highest dose often 57.5 µM), inactives show at the highest dose activity change, negative = active | actives 1.9% (n = 340,000); active means well fitted falling curve with a large enough effect; inconclusive means small, poorly fitted or top-dose-only effect; inactive means no such curve, though single readings can be large or run the other way; further: potency means the concentration at half of the fitted maximal effect; the source files actives as falling curves though it sought activators and does not explain the sign; nearly all actives have a fitted effect of over 65% in size
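Buffer: 100 mM Tris/HCl pH8, 100 mM KCl, 0.05% low protease BSA, 2.5% glycerol, 0.01% Tween-20. ClpP 10 microg/mL final; 20 min RT; delta FRET normalized to ADEP and DMSO controls.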
Menin MLL FP TR: inhibitors of human menin-MLL interaction, mutant MLL peptide | actives 0.23% (n = 270,000) | O00255 | Menin + Texas Red MLL mutant peptide, fluorescence polarization | Potency, µM (titrated, usually from 61.6 µM), without a hit: at the top dose FP activity change, negative = inhibition, hits mostly inhibitors | AID 1768; active means well fitted inhibition curve with a large enough effect in the polarisation, with a control signal flat, not every such curve was filed as active; inconclusive means small, poorly fitted or top-dose-only effect, or effect the other way, or a change in a side signal; inactive means no such curve, though single readings can be large or run the other way; the % refers to the polarisation; further: potency means the concentration at half of the fitted maximal effect; % of control where 0% means no effect
PINK1 modulator: modulators of PINK1 expression; PINK1 immunofluorescence, high-content cytometry, 24 h; Potency, µM (series often up to 76.6 µM), without a hit: top-dose activation (PINK1 increase), usual class: activators; actives 0.2% (n = 410,000); AID 624263; active means well fitted activation curve with a large enough effect; inconclusive means small, poorly fitted or top-dose-only effect; cell line not stated here; further: potency means the concentration at half of the fitted maximal effect; % of control where 0% means no effect; nearly all actives have a fitted effect of over 65% in size
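Cells are seeded, rested 12 hours, then given compound at five concentrations or DMSO for 24 hours. After fixation, blocking and antibody staining, PINK1 amount and mitochondrial localization are scored; CCCP serves as control.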
Epigenetic reg: regulators of epigenetic silencing causing reporter derepression in mouse cells; murine LDR cells, GFP reporter derepression, 30 h; Potency, µM (highest dose often 53.9 µM), without a hit: at the highest dose GFP activation, actives largely listed as activators; actives 0.2% (n = 280,000); AID 1865; active means well fitted activation curve with a large enough effect; inconclusive means small, poorly fitted or top-dose-only effect; further: potency means the concentration at half of the fitted maximal effect; % of control where 0% means no effect; nearly all actives have a fitted effect of over 60% in size
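GFP-positive cell count by laser-scanning cytometry (objects 20–120 um) after 30 h, 37 C compound exposure of murine LDR cells; reporter is CMV-GFP integrated at a silenced locus, inducible by HDAC or DNMT inhibitors.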
Active calls of the source: *; ? = inconclusive; nt = no result given; [ ] = dose if it differs, or a comment. Most compounds without a hit are left out; they make up all but 1.9% or so of the library.

SMILES	MLL CXXC-DNA inh	Menin MLL FP FL	ClpP mod	Menin MLL FP TR	PINK1 modulator	Epigenetic reg
COC(=O)c1cc(OC)c(OC)cc1NC(=O)CC1CCCCC1	1.5%	-0.7	28.2µM*	-18.5%	18.2%[38.3 µM]	0.8%
CC(C)(C)c1nc2c(C#N)c(-c3ccc(Cl)cc3)ccn2n1	-8.6%	0.0	28.2µM*	2.7%	2.5%	0.8%
COc1ccc(Cl)cc1-n1c(C)cc(C=O)c1C	-3.5%	4.3	31.6µM*	nt	3.0%	-1.0%
COc1ccc(C)cc1N(C(=O)COc1ccccc1)c1nc2ccccc2s1	7.5%	nt	10µM*	-15.1%	5.6%	-1.9%
Cc1cc(C)cc(C(=O)NCCn2cc(C(=O)N3CCSCC3)nn2)c1	nt	nt	nt	nt	-0.6%	nt
Cc1ccc(CNC(=O)c2cc3c(=O)n(Cc4cccnc4)ccc3nc2C)cc1	nt	nt	28.2µM*	nt	0.5%	1.1%
COc1cc(Nc2nc(SCc3ccccc3F)nc3ccccc23)cc(OC)c1	nt	nt	?	nt	8.4%	0.0%
O=C(C[n+]1ccccc1Br)c1ccc(-c2ccccc2)cc1	nt	nt	-24.8%	nt	nt	nt
O=C(O)Cc1cc(C(=O)Nc2ccc(Br)cc2)sc1-c1ccccc1	15.7%	2.0	nt	?	nt	-3.0%
CCOC(=O)c1[nH]c2cc(OC)c(OC)cc2c1N	4.7%	0.2	?	15.9%	2.0%	1.8%
N/C(=N\NC(=O)c1cccs1)c1cc2ccccc2oc1=O	-19.2%	3.9	-2.4%	3.5%	2.8%	1.1%
CCc1nnc(NC(=O)C2CCCN2C(=O)Nc2ccccc2)s1 (configuration not stated)	12.5%	3.0	nt	-8.2%	-1.2%	1.1%
CSc1ncccc1C(=O)OCC(=O)NCCC1=CCCCC1	nt	nt	0.5%	nt	?	nt
CC1(C)Cc2c(C#N)c(NCCN3CCOCC3)nc(-c3ccco3)c2CO1	-10.3%	-0.7	31.6µM*	-8.5%	1.2%	-8.8%
Cc1cc2c(c(-c3ccc(Cl)cc3)c1)OC(CNC(=O)Cc1c(C)noc1C)C2 (configuration not stated)	nt	nt	nt	nt	3.9%	nt
Cc1nn(C)c(C)c1CCNC(=O)Nc1ccccc1C(F)(F)F	nt	nt	-1.9%	nt	-0.2%	-2.5%
O=C(CN1CC[n+]2c(-c3cccs3)csc21)c1ccc(-c2ccccc2)cc1	15.8%	2.0	0.6%	-1.1%	15.8µM*	-0.3%
CCSc1nc(N2CCOCC2)c2c(c1C#N)CCCC2	0.7%	2.2	-10.1%	-1.6%	3.5%	-5.5%
Cc1ccc(-n2c(=O)c3sccc3n(Cc3cc(=O)n4ccccc4n3)c2=O)cc1F	-3.9%	2.9	nt	-0.6%	nt	1.3%
COc1ccc(OC)c2sc(NC(=O)C3=COCCO3)nc12	0.1%	-0.8	3.9%	1.7%[11.7 µM]	4.9%	1.9%
CCCCc1nnc(NC(=O)c2oc3ccc(OC)cc3c2C)s1	nt	nt	31.6µM*	nt	11.0%	nt
Cc1ccc2nc(SCC(=O)Nc3ccc4sc(C)nc4c3)c(C#N)cc2c1	38.9%	13.2	-1.0%	-17.3%	?	5.62µM*
Cc1cccc(NC(=S)NC(=O)c2cc(-c3ccccc3)nc3ccccc23)c1	-1.4%	-0.6	-0.1%	35.5µM*	-0.1%	-2.0%
COc1ccc(-c2nc3cccc(C)n3c2NCc2ccco2)cc1OC	8.6%	-0.4	14.1µM*	?	3.9%	0.9%
COc1cc(N=Nc2cccc(S(N)(=O)=O)c2)c2ccccc2c1N	195.1%	?	nt	?	0.4%	31.6µM*
SMILES	MLL CXXC-DNA inh	Menin MLL FP FL	ClpP mod	Menin MLL FP TR	PINK1 modulator	Epigenetic reg
CCC(=O)N1c2ccc(S(=O)(=O)CCC(=O)NCc3ccc(OC)cc3)cc2CC1C (configuration not stated)	nt	nt	-3.6%	nt	0.7%	0.2%
CCN(CC)C1CCN(C(=O)c2cnn(-c3nccc(-c4ccccc4OC)n3)c2-c2ccco2)C1 (configuration not stated)	nt	nt	nt	nt	0.4%	nt
CCOc1ccc(CNC(=O)CCS(=O)(=O)Cc2ccccc2C)cc1OC	-3.5%	-0.7	1.9%	-16.6%	0.9%	-3.5%
COC(=O)Cn1c(=NC(=O)c2ccc(OC)c(OC)c2)sc2cc(OC)ccc21	-2.6%	-1.5	?	-3.8%	7.9%	-1.3%
Cc1cc(=O)oc2cc(OCC(=O)NC3CCCC3)ccc12	0.7%	-2.2	4.8%	-1.8%	0.0%	nt
CCN1C=C(C(=O)OC)C(c2cccc(OC)c2OC)C(C(=O)OC)=C1	8.0%	-4.4	31.6µM*	-20.2%	0.3%	-2.2%
Oc1cc(-c2ccncc2)cc2cccnc12	nt	nt	nt	nt	-0.4%	nt
CC1(C)CC2CC(C)(CN2C(=O)COC(=O)c2cc(Cl)cc(Cl)c2N)C1 (configuration not stated)	2.7%	-0.8	31.6µM*	-0.9%	6.4%[38.3 µM]	-1.0%
CCC1CN(CCNC(=O)c2scc3c2OCCO3)Cc2cc(OC)ccc2O1 (configuration not stated)	nt	nt	nt	nt	0.5%	nt
CCn1c2ccccc2c2cc(/C=N/NC(=O)c3ccccc3C)ccc21	5.2%	-1.9	12.6µM*	?	6.6%	2.1%
Cn1nnnc1SCc1nc2scc(-c3ccc(Cl)cc3)c2c(=O)[nH]1	14.3%	-0.1	-2.4%	nt	39.8µM*	?
FC(F)(F)c1cccc(NC(=S)NC2CCCC2)c1	4.3%	4.5	2.1%	20.9%	?	0.0%
COc1cc(OC)c(OC)cc1CN1CCCC(c2[nH]ncc2-c2cccc(C(F)(F)F)c2)C1 (configuration not stated)	nt	nt	nt	nt	0.7%	nt
COC(=O)C[C@@H]1C=C[C@@H](NC(=O)CN(C)C)[C@@H](CO)O1	nt	nt	3.5%	nt	nt	nt
O=C(c1ccccc1)N1N=C(c2ccccc2O)CC1c1ccccc1 (configuration not stated)	?	3.0	-2.6%	28.2µM*	8.2%	nt
CCN1C(=O)C(CC(=O)Nc2c(C)cccc2C)Nc2cc(S(=O)(=O)N(C)C)ccc21 (configuration not stated)	-2.9%	1.0	28.2µM*	-1.4%	0.4%	-0.5%
